Laboratory results reported in PubChem BioAssay AID1508600 (Functional Genomics Laboratory (NCATS/FGL), 2020).
The whole screen tested about 53,000 sequences, of which about 3,700 (7%) were called active. This excerpt belongs to a sample that is enriched for actives. Values without a mark were called inactive.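 Rule for the calls: active = gene knockdowns whose robust z-score for IL-1 alpha signal is at least 2 or at most -2, so actives lie on both sides; inactive = the rest.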

assay: Components of the Cytosolic LPS Sensing Pathway: Gene Identification via Genome-wide siRNA Screen; conditions: RAW264.7 macrophages, IL-1a HTRF, actives lie on both sides, screened at 100 nM (by protocol), cells primed 5 h with Pam3CSK4 first;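 note: robust z of the log signal after scaling to non-targeting control siRNA wells of the plate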
Summary of the method: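 IL-1a HTRF of supernatants after 24 hour LipidA transfection of Pam3CSK4-primed (5 hours) RAW264.7 cells, 48h post-siRNA transfection (100 nM). Scores: percent of plate negative-control median, then log-based robust z-score.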

Sequence | z-score
GCUGUGGUACAACCACAUUTT against Lrrc8a | -0.244
GGCUCAGUCCCAUCAGCAUTT against Gdf7 | 0.524
GGAUCAUCUCCUCUACUCUTT against Olfr394 | -1.84
CCCUUACUUAGUCUCCACUTT against Olig1 | -0.025
GGCACAGAUGUUUUGAGAATT against Surf4 | -0.954
GGCCUUGCACUUCAGUUUCTT against Mfsd4b1 | -0.436
GGCAGGACGAACAUGGCUATT against Hspb1 | 1.2
GGUCAUUCAGUGGUGCACCTT against Skp1 | -0.00227
GCUUGGACCAUAAAUACUGTT against Senp5 | 0.051
GGUUAUUAUGACCAAGAAATT against Sf3b1 | -2.71 (active)
GCACAGUAGUUCUUGCAUCTT against Olfr891 | 0.13
GCCUGAUAGUGGUGGACAGTT against Tmem45a2 | 3.29 (active)
GGGUGACAUGAUUUUAACUTT against Fbh1 | -0.727
GCUAUUCUGAUGCGUGGAGTT against Coq2 | -1.24
GGCUUUGUUAGUCUAUGACTT against Dzip1l | -0.552
GGGACGAUGUCACUAUUAATT against Myrip | 1.31
GGAGCCUAUACUGAUUUAUTT against Tomm7 | 2.13 (active)
GGCUGAAGGAGCAAUCAAATT against L3mbtl3 | 1.85
GCUAGGUAUACAGCCAAAGTT against Spryd4 | -0.699
CCAGACCUGUGGUAAUCUATT against D3Ertd751e | -0.875
CCAGUAAAAAUUGAAGGCUTT against Capza2 | 0.565
GGGAGUUCCAAUCAUUCUUTT against 2200002J24Rik | 0.667

Sequence | z-score
GCACUUCUACCGGAAAGUUTT against Mad2l1bp | -0.761
GGCAGAUCUUCUUUGGAAATT against Ugt2b38 | 0.757
GGUGAAAAUCAAGCUGAAUTT against Smarca2 | 1.36
GGACUUAUUCGAUAUAGUATT against Nt5c1b | -1.23
GGUGUUCGAUGGACGUGAUTT against Bmp1 | -0.183
GGAAAUGCUACUGCUUGGATT against 1700030K09Rik | 1.2
GGAGAUCUCACCGACAUUGTT against Cpt1c | -1.22
GGAAUUCCGAAUAUUCCAGTT against Tsen2 | 1.51
GGAGCUGACAGAGAGAUUCTT against Ankrd40 | -2.77 (active)
GGAAGAAAUGGAAUUGAAGTT against Pcdhga6 | 0.649
GGUCUGGUCAUCUCAGUUUTT against Tmem159 | 3.53 (active)
GGAAGUGUAUUCAAGAAGUTT against Tapt1 | 3.02 (active)
CGAGCUUGCUAUCGGGAAGTT against Defb7 | -0.902
GGAAAAAGAGGCCAAAAAGTT against Arid4a | -0.221
GCCUCAAAAUGGCGGAACUTT against Casp8 | -0.249
GGAAGACCUUGAAUUCCAGTT against Tspan31 | 2.87 (active)
GCUCCUUUGGUUCAACAUCTT against Olfr635 | -1.78
GGCAGCUAAGUACGUUCAUTT against Gba | 0.177
CCUUAUAAUUGACACUGAUTT against Toe1 | 0.312
GGUGCUGAGCAUGGUGUUATT against Spag4 | 3.17 (active)
GCCUGUCCUGUGAUGACAUTT against Olfr406 | -1.96
CGACUGGGUCUUAUGUUUATT against Tas2r121 | -0.105

Sequence | z-score
GCGGAGUCUUUGGCUUAGATT against Lratd2 | 1.03
GCAUUUAUAUGAGAUGCAGTT against Fam210a | 0.108
CCACAGAUUACAUUUAUCCTT against Sephs1 | -1.19
GGCAAAUUAGCUAGUAUCATT against Rai2 | -2.2 (active)
GGAGCUGUUUCCAGUUCAGTT against Tomm40 | -1.12
GGAAAAUCUUAGGAAGAUGTT against Elf4 | -0.39
GGAAUACGACAGAACUCCATT against Extl1 | 0.218
GGCAAAUAAAUUCAGCAAGTT against Pum3 | -0.0642
GGUCAUAGGUACGUAUCCGTT against Siglech | -0.465
CCCGGAGUGGUCAGAAGUATT against Mapkapk2 | -0.376
GCCUCCUGAAUGACCACAUTT against Klk1b27 | 2.29 (active)
GGUCAAAAGACUGUACAUATT against Timm8a2 | 2.07 (active)
GCUUUGAUGGAUUCUAAUCTT against Htt | 1.09
GCAUACGAUGGGAAUUGUATT against Wdr5b | -1.6
GGAAAUUAAACAGAAACAGTT against Ube2j2 | -0.471
CGGUUCCACUUCAAAUGACTT against Hsd17b2 | 0.72
UGGUCGGCUAGAUGAUGGATT against Wdr34 | -0.7
CCCUACCCAGUUUCAGUUGTT against Phf12 | 0.206
GGAGAAGAUAGAAGCUGAGTT against Rad23a | -1.66
GGUGGAACUCGUCAAUAGCTT against Vat1 | 0.269
GCGCAGAGAUUACCUUAAGTT against Gtf3a | -0.543
GGCGGAUGAACAAAGUUGGTT against Polr1e | 0.0863

Sequence | z-score
GGCAUCAAAGACAAUACAATT against Vmn1r15 | 3.19 (active)
CCUCGAGUCACCAACAUCGTT against Stt3b | -2.46 (active)
GGCAUUAUCGUGGUUGGCATT against Ntpcr | -1.97
GGAGAUGGCACAGUCAGUCTT against Slc22a8 | -0.338
GCUCGGUUAAGAGCCCAUGTT against Pabpn1l | -2.11 (active)
GGCCAAAAAAACAUACAAGTT against Zbtb21 | 4.91 (active)
GCAUGGUUUAAUGGCUCGGTT against Atpsckmt | -1.93
CCCAGUUAUCCUGAAAAGUTT against Ears2 | 0.526
GGAGUACGAAUUCCUCACUTT against Arhgdib | -0.0475
GGUUUUGACAUCACAUUCUTT against Mtfr2 | 1.34
CCAUCCCGUUCACUAGAGATT against Mypn | -1.73
GGUUGUUGAAAAGUCUUUATT against Rasa2 | -0.102
GGCUUUACUUCUUGCUGUGTT against Olfr1412 | -0.918
CCUAAUGGAAGGGAAGCCATT against Cox19 | -2.06 (active)
GGAUUUCCUUGGUUCUUUUTT against Mylip | 0.145
GGGAAACUCUGCAUGAGUATT against Tenm1 | -0.137
GGAUCUGAAGAUGAUGAACTT against Ces2e | 0.0623
GGCUGUUCUCUAGAUGAAUTT against 1810065E05Rik | -1.54
GGCUAUUGCUGACCUCAGATT against Pidd1 | -2.73 (active)
GGACUUUCUCUAGGAUCCATT against Slamf8 | -0.705
GGUCCACAGAUUCUUCUAATT against Zfa-ps | -0.761
GGGAAAUUAUUACCAAAAGTT against N4bp1 | -0.83

Sequence | z-score
GCCGGAAACUCAAGAUAGCTT against F830208F22Rik | -0.74
GGUUCCCAAAGUAGAAGCATT against Dkkl1 | -0.231
GGAUGACCAGAACUUCAGUTT against Zfp956 | 2.84 (active)
GCUUUUCAGUCUCAUAGUGTT against Huwe1 | 0.468
GCCUUGGAUAAACCAGACGTT against Mfsd4a | -2.38 (active)
GGAAGACGAAGAGUUUGGATT against Aqp5 | 2.37 (active)
GGCGUAUUCUGGUAUCCAGTT against Celf1 | 2.08 (active)
GCUCGGUAGGUAUUUUCUGTT against Tmem164 | -0.13
CCGUAGUAUCCACUGAUUGTT against Olfr1322 | -0.34
GCUGCUAUCCAGAAGGUAUTT against Egr2 | -2.04 (active)
GGAACACAAAAGCAAAGAUTT against Prpf38b | 2.2 (active)
CCCGUAUGGAUGUGGUAACTT against Tmem239 | -1.39
GGCCUGCGUUCAGAAGAGUTT against Wrn | 3.46 (active)
CCACCCUUCUUCUAUCGAATT against Ybx2 | -1.11
GGCCAAUUUCUUCACUUCUTT against Ints11 | -0.809
GGAGAAUGAAGAGUUAGACTT against Nfu1 | 0.608
GGAGUGGACUCACGUCUAATT against Med23 | 0.717
GGAGCCAGAACCUGAAAUUTT against Ankrd1 | 2.86 (active)
GGUUUUUAGCCUGAGUGAGTT against Olfr688 | -1.8
GGAAUACCAUGUUACAAUUTT against Reln | 0.816
